# CYP2C19 activ = increases human CYP2C19 enzyme activity; P33261; recombinant CYP2C19, luciferin-H EGE luminescence; active compounds read high; 0 = fully inhibited enzyme, 1 = untreated enzyme; activation factor at 5 µM; 96,000 tested, under 10 active; AID 1025;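 active = activation factor of at least 2 at 5 µM in the primary screen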;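 also: 0 = wells with 2.5 mM tranylcypromine and 1 = vehicle-only wells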
# PLAP activator = human PLAP activation | purified PLAP enzyme, luminescent substrate read-out; active compounds read high | 96,000 tested, 1.2% active | activation fold at 20 µM; in the data active = activation fold above about 2
# CYP2C9 activ = activators of human CYP2C9 | P11712 | recombinant CYP2C9, luciferin-H conversion, luminescence; active compounds read high; factor 1 = untreated enzyme, 0 = blocked | activation factor at 5 µM | 96,000 tested, 1.4% active;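 active = activation factor of 2 or more for CYP2C9 at a 5 µM dose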;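 also: 0 = sulfaphenazole-blocked wells and 1 = vehicle-only wells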
# CYP2C19 inhib = human CYP2C19 inhibition; AID 778; P33261; 96,000 tested, 21% active; CYP2C19 Supersomes, luciferin-H EGE luminescence, 30 min; inhibition, % at 5 µM;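 active = CYP2C19 inhibition above a set limit at 5 µM in the primary screen, cut at about 50% in these data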;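 also: plate controls were negative control wells for no effect and 2.5 mM tranylcypromine positive control for full effect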
# CYP2C9 inhib = human CYP2C9 inhibition. P11712. CYP2C9 Supersomes, luciferin-H conversion, luminescence. inhibition, % at 5 µM. 96,000 tested, 20% active;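 active = blocking of liver enzyme CYP2C9 beyond about 50% at 5 µM, limit read from the data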
# Active calls of the source: *; · = no result shown. Sampled rows, rich in hits. Any-hit rate of the full collection: about 31%.
SMILES,CYP2C19 activ,PLAP activator,CYP2C9 activ,CYP2C19 inhib,CYP2C9 inhib
COC(=O)c1nn(-c2ccccc2)c(Sc2ccccc2)c1/C=N/O,0.6,1,0.6,41,42
O=C1OC(NC(=O)c2ccccc2)C(n2cc(CO)nn2)=C1Cl (stereo not given),0.9,1.1,0.3,13,66*
CCCC(=O)C1=C(O)C(C(=O)OC)C(C)(C)CC1=Nc1ccc(N)cc1 (stereo not given),0.5,1.1,0.6,52*,42
CCS(=O)(=O)NC(C)C(c1cccs1)N1CCN(c2ccc(F)cc2)CC1 (stereo not given),0.6,1.1,0.8,36,19
COc1ccccc1Nc1nc2c(s1)CCC2,0.9,1.1,0.9,6,7
Cc1ccc(C23CC4CC(CC(NC(=O)NC(C)(C)CO)(C4)C2)C3)cc1,0.3,2.3*,0.3,73*,75*
Cc1cc(C)c(NC(=O)C(C)Sc2nnc(-c3ccco3)n2-c2ccccc2)c(C)c1 (stereo not given),0.1,1.5,0.3,90*,66*
Brc1ccc2c(c1)OCCOCCOc1cc(Br)ccc1OCCOCCOCCO2,0.1,1.4,0.2,88*,85*
O=C(CSCSCC(=O)NCC1CCCO1)NCC1CCCO1 (stereo not given),1.2,1.2,1.1,-17,-6
O=c1cc2c(nn1Cc1ccc(Cl)cc1)-c1ccccc1CC2,0,2*,0,97*,97*
CC(C)(CNc1ccc([N+](=O)[O-])cc1Cl)CNS(C)(=O)=O,0.5,1.2,0.6,55*,44
COC(=O)c1c(NC(=O)CSc2nnnn2-c2ccccc2)sc2c1CCC(C(C)(C)C)C2 (stereo not given),0.9,1.3,0.5,5,46
CC1(C)Cc2c(C#N)c(OCC(=O)c3ccc(Cl)cc3)nc(-c3ccoc3)c2CO1,0.2,0.9,0.6,79*,38
Cn1c(SCC(=O)C(C)(C)C)nnc1-c1cccnc1,1.1,1,1.1,-12,-11
CC(C)[C@H](NC(=O)[C@@H]1CSCN1C(=O)OC(C)(C)C)C(=O)NCC1CCC(C(=O)O)CC1 (stereo not given in full),1.1,1,1.2,-6,-18
Cc1ccccc1OCC(O)Cn1c(NCc2ccco2)nc2c1c(=O)n(C)c(=O)n2C (stereo not given),0.1,1.7,0.1,87*,93*
O=C(CN1CCCCC1)Nc1cccc(Oc2ccccc2)c1,0.2,1.8,0.1,77*,90*
CCOc1ccc(-n2nnc3c(=O)n(C/C=C/c4ccccc4)cnc32)cc1,1,1.2,0.8,-4,21
O=S(Cc1ccc(Cl)cc1)CC(O)COc1ccc(Cl)cc1 (stereo not given),0.7,1,0.8,27,22
Cc1ccsc1C(=O)OC1CCOC1=O (stereo not given),1.1,1.1,2.3*,-7,-127
CN1Cc2sc(N)c(C#N)c2CC1(C)C,1,1,0.9,-2,8
CCCS(=O)(=O)N1CCC(C(=O)NCCN(C)Cc2ccccc2)CC1,1,0.9,1,-2,-2
COc1ccc(CCNC(=O)c2c(O)c3cccc4c3n(c2=O)CC4)cc1OC,0.4,1.3,0.3,55*,72*
COc1ccc(CCNC(=O)c2ccc(NS(=O)(=O)c3c(C)noc3C)cc2)cc1OC,0.9,1.1,0.4,11,64*
COc1ccc(OC)c(-c2csc3nnc(SCC(=O)Nc4ccc(NC(C)=O)cc4)n23)c1,0.8,1.5,0.5,24,53*
SMILES,CYP2C19 activ,PLAP activator,CYP2C9 activ,CYP2C19 inhib,CYP2C9 inhib
CCCn1[nH]cc(SC)c(=O)c1=O,1,0.9,1,0,-3
CCCCSc1nnc(-c2cc(Br)ccc2N)c(=O)[nH]1,0.9,0.9,0.5,7,48
CCCCCC(=O)Nc1c(-c2ccc(OC)cc2)c(=O)c2ccccc2n1C,1.2,1,0.5,-15,50
Cc1cccc(NC(=S)NCC2CCCO2)c1 (stereo not given),1.1,0.9,1.2,-12,-20
Cc1ccc(C(=O)Nc2cccc(C(=O)NCc3ccccc3)c2)o1,0.5,0.9,0.1,52*,88*
CCOC(=O)c1sc2ncn(C(C)C(=O)OCC)c(=O)c2c1C (stereo not given),0.2,1.7,0.3,81*,75*
Cc1cccc(C(=O)n2c(=S)nc3ccccn32)c1,0.6,0.9,1,36,-2
O=C(CCOc1ccccc1)Nc1ccccc1,0.4,0.9,0.9,62*,14
O=C(Nc1ccc2c(c1)OCO2)c1cccc2c1C(=O)N(Cc1cccnc1)C2,0.7,0.9,0.2,34,77*
COc1ccc(NC(C)=O)cc1NC(=O)CN1CCN(C(=O)c2ccco2)CC1,1,0.8,1,-2,3
CCOc1ccccc1N(C(=O)c1snc(C(N)=O)c1N)C(C(=O)NCCC(C)C)c1ccco1 (stereo not given),0.6,1.5,0.5,40,50*
